# In PubChem BioAssay (Tox21):
# A number with no mark means an inactive call. Records with an inconclusive call do not appear. Activity calls are given as the source filed them. Unless noted, calls follow the shape of the full dose curve.
# Biological target: KiSS-1 receptor (Homo sapiens) (UniProt Q969F8)
# Experiment: Human kisspeptin (KISS1R) small molecule agonists, calcium flux assay in KISS1R-HEK293 cells (AID 1920064; active = well fitted activation curve with a large enough effect in the repeat runs)
# Conditions: KISS1R-HEK293, calcium flux fluorescence, agonist; series mostly up to 76.8 µM; activation: at the top concentration
# In short: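 Kinetic calcium assay, 1 s sampling over 3 min at Ex/Em 480/540, in HEK293 cells engineered with human KISS1R; compounds delivered in DMSO after 1 h dye loading.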
# % is scaled to controls: 0 for no effect and ±100 for the full control effect.
# Chain of KiSS-1 receptor (Homo sapiens) (Q969F8 whole entry, looked up): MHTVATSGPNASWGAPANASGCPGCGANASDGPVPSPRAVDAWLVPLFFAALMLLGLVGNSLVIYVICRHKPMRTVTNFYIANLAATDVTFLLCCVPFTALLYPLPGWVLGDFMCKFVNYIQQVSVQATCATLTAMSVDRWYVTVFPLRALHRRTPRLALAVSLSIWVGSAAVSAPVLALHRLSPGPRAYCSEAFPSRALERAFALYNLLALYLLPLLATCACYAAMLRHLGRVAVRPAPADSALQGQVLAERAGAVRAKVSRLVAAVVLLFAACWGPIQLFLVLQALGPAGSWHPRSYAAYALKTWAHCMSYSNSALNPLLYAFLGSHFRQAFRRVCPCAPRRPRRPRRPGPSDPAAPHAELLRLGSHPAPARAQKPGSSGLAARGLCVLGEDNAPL
row,SMILES,activation
1,O=C=NCC1CCCC(CN=C=O)C1 (stereo not given),2.44%
2,CC(CCO)CCCC(C)(C)O (stereo not given),-1.06%
3,Cc1ccc2ccc3cccc4ccc1c2c34,13.1%
4,CCOc1ccc(NS(=O)(=O)c2ccc(N)cc2)nn1,0.101% [at 35.3 µM]
5,COC(=O)c1cc(Cl)cc(Cl)c1,4.26%
6,Oc1cc2ccccc2c2ccccc12,1.35%
7,Cc1ccc(-c2ncc(Cl)cc2-c2ccc(S(C)(=O)=O)cc2)cn1,-0.0643% [at 35.3 µM]
8,Cc1[nH]c(C)c(Cl)c(=O)c1Cl,-1.04% [at 15.8 µM]
9,CCCNCCC,2.54%
10,COc1cc(N)ccc1C,0.328%
11,Cc1ccc2c(c1)CCCN2,1.63%
12,NCCCCCCNCCCCCCN,-1.91%
13,CC(C)(C)C1CCCCC1=O (stereo not given),-0.68%
14,CN(C)CCOCCO,0.828%
15,CC1(C)CC(O)CC(C)(C)N1[O],0.69%
16,C=CCCCCCCCCCCCCCC,-0.0025% [at 15.8 µM]
17,CCN1C=CN(C)C1C (stereo not given),-1.41%
18,CC[N+](C)(CC)CCOC(=O)C1c2ccccc2Oc2ccccc21,1.82% [at 35.3 µM]
19,NCCCN(CCO)CCO,0.439%
20,O=Cc1cc(O)ccc1Br,4.66%

row,SMILES,activation
1,O=CN(CCO)CCO,-2.29%
2,CCN(C(=O)N(CC)c1ccccc1)c1ccccc1,-3.06%
3,CCC(CC)CO,0.614%
4,CC/C=C\CC/C=C/CO,1.97%
5,CC(CSC(=O)c1ccccc1)C(=O)N1C[C@@H](Sc2ccccc2)C[C@H]1C(=O)O (stereo not given in full),-0.676% [at 15.8 µM]
6,Cc1ccccc1N=C(N)Nc1ccccc1C,0.873%
7,C1C2OC2C2C1C1CC2C2OC12 (stereo not given),-2.38%
8,CC[N+](CC)(CC)CCOC(=O)C(C1CCCC1)C1CCCC1,17.8% [at 35.3 µM]
9,O=C1CCCCCCCCCCCC(=O)OCCO1,8.84%
10,CCCCOC(=O)CCCCC(=O)OCCCC,-1.47%
11,c1cc[c]([Bi]([c]2ccccc2)[c]2ccccc2)cc1,0.541%
12,C=C[Si](OC)(OC)OC,2.05%
13,CC(CC=O)CCCC(C)(C)O (stereo not given),-1.85%
14,CCOC(=O)C1=NN(c2ccccc2)C(=O)C1,1.96%
15,Cc1c(Cl)cccc1Cl,-0.347%
16,O=C1c2cccc3c2[C@H](CCC3)CN1[C@@H]1CN2CCC1CC2,0.104% [at 35.3 µM]
17,CCCCC(CC)COC(=O)c1ccccc1 (stereo not given),-0.207%
18,CN(C)CCOC(=O)C(c1ccccc1)C1(O)CCCC1 (stereo not given),-0.0402% [at 35.3 µM]
19,CCN1CCC[C@H]1CNC(=O)c1c(OC)ccc(Br)c1OC,0.288% [at 35.3 µM]
20,CCCCCCCCCCCCCCCC(=O)OCC,-0.614%

# Tested on: not listed separately
# Experiment: G protein-coupled receptor (GPCR) small molecule agonists, calcium flux assay: HEK293 wild type cell line counter screen (AID 1920065)
# Conditions: HEK293 WT calcium flux, fluorescence, agonist mode; series mostly up to 57.6 µM; activation: at the top concentration
# In short: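 Calcium-sensitive dye, loaded 1 h at 37 C into cells cultured 18 h, reports compound-evoked calcium release as fluorescence (Ex/Em 480/540), measured over 3 min. Agonist mode; 15-point titrations, triplicate.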
row,SMILES,activation
1,O=C=NCC1CCCC(CN=C=O)C1 (stereo not given),0.388%
2,CC(CCO)CCCC(C)(C)O (stereo not given),-0.514%
3,Cc1ccc2ccc3cccc4ccc1c2c34,-0.0702%
4,CCOc1ccc(NS(=O)(=O)c2ccc(N)cc2)nn1,0.897% [at 26.5 µM]
5,COC(=O)c1cc(Cl)cc(Cl)c1,-0.33%
6,Oc1cc2ccccc2c2ccccc12,4.24%
7,Cc1ccc(-c2ncc(Cl)cc2-c2ccc(S(C)(=O)=O)cc2)cn1,-0.967% [at 26.5 µM]
8,Cc1[nH]c(C)c(Cl)c(=O)c1Cl,-1.57% [at 11.8 µM]
9,CCCNCCC,0.608%
10,COc1cc(N)ccc1C,-0.86%
11,Cc1ccc2c(c1)CCCN2,-0.0916%
12,NCCCCCCNCCCCCCN,0.372%
13,CC(C)(C)C1CCCCC1=O (stereo not given),-0.058%
14,CN(C)CCOCCO,-0.145%
15,CC1(C)CC(O)CC(C)(C)N1[O],0.2%
16,C=CCCCCCCCCCCCCCC,0.0173% [at 11.8 µM]
17,CCN1C=CN(C)C1C (stereo not given),-1.4%
18,CC[N+](C)(CC)CCOC(=O)C1c2ccccc2Oc2ccccc21,-0.741% [at 26.5 µM]
19,NCCCN(CCO)CCO,1.43%
20,O=Cc1cc(O)ccc1Br,0.447%

row,SMILES,activation
1,O=CN(CCO)CCO,0.218%
2,CCN(C(=O)N(CC)c1ccccc1)c1ccccc1,-3.77%
3,CCC(CC)CO,-0.448%
4,CC/C=C\CC/C=C/CO,-0.241%
5,CC(CSC(=O)c1ccccc1)C(=O)N1C[C@@H](Sc2ccccc2)C[C@H]1C(=O)O (stereo not given in full),0.566% [at 11.8 µM]
6,Cc1ccccc1N=C(N)Nc1ccccc1C,2.06%
7,C1C2OC2C2C1C1CC2C2OC12 (stereo not given),1.06%
8,CC[N+](CC)(CC)CCOC(=O)C(C1CCCC1)C1CCCC1,0.878% [at 26.5 µM]
9,O=C1CCCCCCCCCCCC(=O)OCCO1,-1.65%
10,CCCCOC(=O)CCCCC(=O)OCCCC,-1.98%
11,c1cc[c]([Bi]([c]2ccccc2)[c]2ccccc2)cc1,1.84%
12,C=C[Si](OC)(OC)OC,-0.0349%
13,CC(CC=O)CCCC(C)(C)O (stereo not given),2.49%
14,CCOC(=O)C1=NN(c2ccccc2)C(=O)C1,0.361%
15,Cc1c(Cl)cccc1Cl,0.0119%
16,O=C1c2cccc3c2[C@H](CCC3)CN1[C@@H]1CN2CCC1CC2,0.198% [at 26.5 µM]
17,CCCCC(CC)COC(=O)c1ccccc1 (stereo not given),-0.059%
18,CN(C)CCOC(=O)C(c1ccccc1)C1(O)CCCC1 (stereo not given),0.0467% [at 26.5 µM]
19,CCN1CCC[C@H]1CNC(=O)c1c(OC)ccc(Br)c1OC,0.449% [at 26.5 µM]
20,CCCCCCCCCCCCCCCC(=O)OCC,-1.46%

# Tested on: not listed separately
# Experiment: p53 small molecule agonists, cell-based qHTS assay with human liver microsomes: qHTS cell viability counter screen (AID 1963579); also: nearly all actives have a fitted effect of over 45% in size; also: potency is read from the fitted curve at half-maximal effect
# Conditions: p53RE-bla HCT-116 viability, ATP luminescence, 16 h, HLM; series mostly up to 66 µM; activity change, negative = cytotoxicity: at the top concentration
# In short: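 HLM-supplemented (0.5 mg/mL final) and NADPH-supplemented (0.5 mg/mL final) p53RE-bla cultures, 4,000 cells per well, were dosed with compounds in DMSO for 16 h at 37 C; luminescent ATP detection (CellTiter-Glo, 30 min, room temperature) quantified surviving cells.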
SMILES,"activity change, negative = cytotoxicity",Potency
O=C=NCC1CCCC(CN=C=O)C1 (stereo not given),-0.694%,
CC(CCO)CCCC(C)(C)O (stereo not given),2.16%,
Cc1ccc2ccc3cccc4ccc1c2c34,-10.8%,
CCOc1ccc(NS(=O)(=O)c2ccc(N)cc2)nn1,-1.82% [at 30.3 µM],
COC(=O)c1cc(Cl)cc(Cl)c1,1.31%,
Oc1cc2ccccc2c2ccccc12,,10.2 µM (active)
Cc1ccc(-c2ncc(Cl)cc2-c2ccc(S(C)(=O)=O)cc2)cn1,0.043% [at 30.3 µM],
Cc1[nH]c(C)c(Cl)c(=O)c1Cl,-0.426% [at 13.5 µM],
CCCNCCC,-5.89%,
COc1cc(N)ccc1C,-7.84%,
Cc1ccc2c(c1)CCCN2,-7.4%,
NCCCCCCNCCCCCCN,13.8%,
CC(C)(C)C1CCCCC1=O (stereo not given),-5.8%,
CN(C)CCOCCO,7.2%,
CC1(C)CC(O)CC(C)(C)N1[O],0.159%,
C=CCCCCCCCCCCCCCC,3.4% [at 13.5 µM],
CCN1C=CN(C)C1C (stereo not given),-4.44%,
CC[N+](C)(CC)CCOC(=O)C1c2ccccc2Oc2ccccc21,15.6% [at 30.3 µM],
NCCCN(CCO)CCO,-4.04%,
O=Cc1cc(O)ccc1Br,-11.9%,

SMILES,"activity change, negative = cytotoxicity",Potency
O=CN(CCO)CCO,-1.42%,
CCN(C(=O)N(CC)c1ccccc1)c1ccccc1,-1.8%,
CCC(CC)CO,15.6%,
CC/C=C\CC/C=C/CO,-0.0273%,
CC(CSC(=O)c1ccccc1)C(=O)N1C[C@@H](Sc2ccccc2)C[C@H]1C(=O)O (stereo not given in full),-12.9% [at 13.5 µM],
Cc1ccccc1N=C(N)Nc1ccccc1C,14.4%,
C1C2OC2C2C1C1CC2C2OC12 (stereo not given),-0.309%,
CC[N+](CC)(CC)CCOC(=O)C(C1CCCC1)C1CCCC1,-4.66% [at 30.3 µM],
O=C1CCCCCCCCCCCC(=O)OCCO1,10.3%,
CCCCOC(=O)CCCCC(=O)OCCCC,16.8%,
c1cc[c]([Bi]([c]2ccccc2)[c]2ccccc2)cc1,-27.2%,
C=C[Si](OC)(OC)OC,-6.8%,
CC(CC=O)CCCC(C)(C)O (stereo not given),7.66%,
CCOC(=O)C1=NN(c2ccccc2)C(=O)C1,-0.88%,
Cc1c(Cl)cccc1Cl,-1.66%,
O=C1c2cccc3c2[C@H](CCC3)CN1[C@@H]1CN2CCC1CC2,-13.9% [at 30.3 µM],
CCCCC(CC)COC(=O)c1ccccc1 (stereo not given),-6.39%,
CN(C)CCOC(=O)C(c1ccccc1)C1(O)CCCC1 (stereo not given),-19.2% [at 30.3 µM],
CCN1CCC[C@H]1CNC(=O)c1c(OC)ccc(Br)c1OC,6.21% [at 30.3 µM],
CCCCCCCCCCCCCCCC(=O)OCC,-7.26%,
